# KinaseGlo FLuc: counter-screen: inhibitors of Kinase-Glo firefly luciferase; Potency, µM (highest dose often 38.3 µM), for inactives: at the highest dose activity change, negative = inhibition, most hits filed as inhibitors; Kinase-Glo luciferase, ATP luminescence, 8 min; actives 0.28% (n = 200,000); AID 1379; Q27757; note: % is set by controls: 0 for no effect and ±100 for the full control effect; nearly all actives have a fitted effect of over 60% in size
#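 Inhibition of Kinase-Glo luciferase light generation was assessed at 10 uM ATP in pH 7.2 imidazole buffer, with luminescence measured after eight minutes at ambient temperature.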
# FLuc modulator: firefly luciferase modulation, counter-screen for miR-21 project. P08659. purified FLuc, Km substrates, luminescence inhibition. Potency, µM (doses to about 57.5 µM), inactives show top-dose activity change, negative = inhibition, most hits filed as inhibitors. actives 6.9% (n = 360,000). AID 588342;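 note: plate controls were vehicle for no effect and reference inhibitor for full effect; nearly all actives have a fitted effect of over 55% in size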
# Target sequence (P08659 whole entry, looked up): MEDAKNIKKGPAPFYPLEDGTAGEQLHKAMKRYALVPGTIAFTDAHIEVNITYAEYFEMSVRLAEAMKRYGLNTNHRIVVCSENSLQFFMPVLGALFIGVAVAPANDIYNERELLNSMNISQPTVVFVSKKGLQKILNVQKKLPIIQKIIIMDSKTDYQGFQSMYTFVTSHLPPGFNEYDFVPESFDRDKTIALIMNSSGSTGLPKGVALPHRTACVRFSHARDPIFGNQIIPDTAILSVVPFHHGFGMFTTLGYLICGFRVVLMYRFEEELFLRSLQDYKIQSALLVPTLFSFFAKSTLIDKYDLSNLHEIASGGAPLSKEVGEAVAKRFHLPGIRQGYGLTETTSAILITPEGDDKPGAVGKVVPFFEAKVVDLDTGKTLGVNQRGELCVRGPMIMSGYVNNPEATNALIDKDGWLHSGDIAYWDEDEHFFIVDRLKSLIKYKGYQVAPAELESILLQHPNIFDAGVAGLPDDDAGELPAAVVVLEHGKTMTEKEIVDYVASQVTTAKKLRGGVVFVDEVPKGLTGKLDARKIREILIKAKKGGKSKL
#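 Biochemical qHTS of compounds, final roughly 60 µM downward over six points, against 10 nM purified firefly luciferase using Km concentrations of substrates (10 uM D-luciferin, 10 uM ATP) in Tris acetate pH 7.5 buffer; luminescence output.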
# SMN2 splice enh: enhancers of SMN2 splice variant expression | actives 2.8% (n = 210,000) | AID 1458 | HEK293 SMN2-luciferase splicing reporter, luminescence, 30-36 h | Potency, µM (top dose mostly 46.1 µM), for inactives: at the top dose activity change, positive = activation, most hits filed as activators; note: % of control where 0% means no effect; nearly all actives have a fitted effect of over 55% in size
#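 HEK293 cells carry an SMN2 minigene-luciferase reporter in which exon 7 inclusion puts luciferase in frame. Cells were seeded at 2000 cells/well, attached for 10-12 hours, then exposed to compounds for 30-36 hours at 37C before ONE-Glo luminescence.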
# Rab9 prom act: Rab9 promoter activation. Huh7 Rab9 promoter-luciferase reporter, luminescence, 24 h. Potency, µM (top dose mostly 9.22 µM), for inactives: at the top dose activation, negative = inhibition, hits mostly activators. actives 2.8% (n = 320,000); note: % of control where 0% means no effect; nearly all actives have a fitted effect of over 60% in size
#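 Stable Rab9-luc Huh7, 1500 cells/well, 2 h settle; cmpd in DMSO, 24 h, 37 °C/5% CO2; luciferase reagent 10 min RT; luminescence.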
# NPC1 promoter act: activates the NPC1 promoter | actives 2.4% (n = 320,000) | Potency, µM (top dose mostly 9.22 µM), for inactives: top-dose activation, most hits filed as activators | Huh7 NPC1 promoter luciferase reporter, 24 h; note: % of control where 0% means no effect; nearly all actives have a fitted effect of over 60% in size
#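 Luminescence from an NPC1 promoter-driven luciferase reporter in stably transfected Huh7 cells was measured after 24 h compound treatment at 37 °C, followed by 10 min ambient incubation with luciferase detection reagent.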
# ELG1 genotox: induces genotoxicity in HEK293T cells with luciferase-tagged ELG1; HEK293T ELG1-luciferase reporter, luminescence, 16 h; Potency, µM (titrated, usually from 46 µM), for inactives: at the top dose activity change, positive = activation, actives largely listed as activators; actives 1.3% (n = 330,000); AID 504466; note: % of control where 0% means no effect; nearly all actives have a fitted effect of over 60% in size
#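 Screening used a luciferase reporter fused to human ELG1 in HEK293T cells. Luminescence was read on a CCD plate imager after 16 hr exposure and 30 min ONE-Glo incubation.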
# An asterisk follows results filed as active; ? = inconclusive; . = not tested or not shown; [ ] = another dose, or the depositor's remark. Rows were chosen to be rich in hits. Some 7.5% of all compounds tested hit in one or more screens of this group. Calls come from the whole dose curve; as a rule, active = well fitted curve in the direction sought with a large enough effect; inconclusive = small, poorly fitted or top-dose-only effect, or another doubt; inactive = no such curve, though single readings can be large; an effect the other way counts as inactive or inconclusive. Potency is the fitted concentration of half-maximal effect.
SMILES,KinaseGlo FLuc,FLuc modulator,SMN2 splice enh,Rab9 prom act,NPC1 promoter act,ELG1 genotox
CCOc1cc(-c2nc(-c3ccc(-c4ccc(C)cc4)nc3OC)no2)cc(OCC)c1OCC,.,0.1%,-10.0%,.,.,.
COc1ccc(/C=N/NC(=O)CNC(=O)c2cccs2)cc1,1.2%,15.1µM*,10.7%,17.9%,-4.6%,13.6%
O=C(Nc1ccccc1N1CCCCC1)c1ccc(-c2cccc(Cl)c2)o1,-2.6%,-10.5%,-40.3%,-2.4%,3.5%,3.8%
Fc1ccccc1-n1ncc2c1ncn1nc(Cc3ccccc3)nc21,.,6.01µM*,11.2µM*,.,.,.
Cc1cc(C)cc(NC(=O)CCc2c(C)nn(-c3ccc(N4CCOCC4)nn3)c2C)c1,.,15.1µM*,.,8.4%,7.6%,2.7%[9.26 µM]
O=C(CCS(=O)(=O)c1ccccc1)Nc1ccc2c(c1)OCO2,-1.0%,26.9µM*,.,?,?,?
COc1ccc(C(c2c(O)cc(C)n(Cc3ccco3)c2=O)N2CCCCC2)cc1OC (stereo not given),.,2.4%,.,.,.,.
COCCn1c(SCC(=O)Nc2ccc(C)cc2)nc2c(oc3ccccc32)c1=O,2.7%,13.1%,?,6.9%,0.8%,?
Cc1ccc(C)c(Cn2c(=O)n(-c3ccc(Cl)cc3)c(=O)c3c4c(sc32)CCC4)c1,.,-5.0%,2.8%,.,.,.
N#Cc1ccc2c(c1)C[C@]1(c3ccsc3)Oc3c(c(=O)oc4ccccc34)C2O1,.,3.09µM*,.,-4.0%[1.84 µM],-0.8%[1.84 µM],.
CCc1ccc(S(=O)(=O)c2nnn3c2nc(Nc2cccc(C)c2C)c2sccc23)cc1,.,1.7%,.,.,.,.
COc1cc(OC)cc(C(=O)O/N=C(\N)c2cccc(C)c2)c1,.,23.9µM*,.,?,?,-0.5%
CC1C(O)=C(c2nc3ccccc3[nH]2)C(=N)N1c1ccccc1 (stereo not given),-0.1%,16.9µM*,25.6%,20.8%,25.6%,?
COc1cccc(C(=O)OCC(=O)NCCNC(=O)COC(=O)c2cccc(OC)c2OC)c1OC,.,-1.0%,.,0.2%,-0.5%,-1.3%
c1ccc(Nc2nc(-c3ccccc3)nc3ccccc23)cc1,.,-9.2%,.,-3.7%,-0.6%,-7.0%
COC(=O)c1sc(-c2ccc(Cl)cc2)cc1N,.,6.75µM*,.,2.51µM*,2.24µM*,?
S=C(c1ccc(-c2cc(Cl)ccc2Cl)o1)N1CCOCC1,-1.8%,?,-16.4%,-3.5%,1.1%,0.5%
Cc1ccc(Cn2ccc(-c3cnc(-c4ccccc4)s3)n2)cc1,17.2%,10.7µM*,-43.1%,?,?,?
COc1cccc(C(=O)Nc2ccc3c(c2)C(=O)c2ccccc2C3=O)c1,-4.9%,?,-15.2%[1.84 µM],?,3.16µM*,?
Cc1cccc(C(=O)Nc2nc(-c3nnn(-c4cc(C)ccc4C)c3C)ns2)c1,.,-3.9%,.,.,.,.
Nc1nn2c(-c3ccccc3)cc(=O)[nH]c2c1N=Nc1ccc(Br)cc1,-0.1%,21.3µM*,-58.1%,1.7%,-1.0%,-13.3%
COc1cccc(C(=O)Nc2ccc(C3CC3(Cl)Cl)cc2)c1 (stereo not given),-18.4%,2.69µM*,12.6µM*,1.12µM*,2.24µM*,?
COC(=O)Cc1csc(Nc2ccccc2Cl)n1,-1.4%,19µM*,?,3.55µM*,?,?
Cc1cc(C)n(C(=O)COc2ccc([N+](=O)[O-])cc2)n1,-4.4%,2.2%,14.7%,-4.3%,-1.2%,-0.6%
Cc1ccc(C2=NN3C(=O)c4ccccc4C3C2)cc1 (stereo not given),.,16.9µM*,.,?,?,?
SMILES,KinaseGlo FLuc,FLuc modulator,SMN2 splice enh,Rab9 prom act,NPC1 promoter act,ELG1 genotox
COc1ccc(Nc2ncc3c(n2)CCN(Cc2cc(Br)cs2)C3)c(OC)c1,.,4.0%,.,.,.,.
O=C(c1ccco1)N1CCN(Cc2nnnn2C2CCCCC2)CC1,.,0.3%,.,-2.3%,-4.0%,3.2%
CCOc1ccccc1C(=O)Nc1cccc(-c2ccc(N3CCOCC3)nn2)c1,.,1.51µM*,.,4.47µM*,?,?
COc1ccc(C(=O)Nc2nc3ccccc3s2)c(OC)c1,.,0.0151µM*,.,-24.5%,?,-28.4%
O=C(/C=C/c1ccc2c(c1)OCCO2)N1CCN(c2ccc(F)cc2)CC1,.,23.9µM*,.,-1.7%,-3.4%,-4.0%
COc1ccc2c(CNCCc3cccs3)c(C(=O)O)n(Cc3ccccc3C)c2c1,.,-7.1%,.,.,.,.
CCSc1nnc(NC(=O)c2ccc(Br)s2)s1,6.9%,15.1µM*,?,?,?,?
COc1ccc(/C=C/C(=O)c2ccc(C)c([N+](=O)[O-])c2)cc1O,-0.8%,4.78µM*,2.4%,-4.2%,0.5%,9.4%
Cc1ccn2c(c1)nc(=S)n2C(=O)c1ccccc1,?,0.135µM*,0.501µM*,0.251µM*,0.398µM*,?
C#CC(C)(CC)NC(=O)c1cc2c(n(-c3ccc(Cl)cc3)c1=O)CC(C)(C)CC2=O (stereo not given),.,-8.3%,0.0%,.,.,.
CC(C)c1ccc(NC(=S)NNC(=O)c2cccs2)cc1,-2.2%,21.3µM*,?,?,?,?
CCn1cc2nc(SCC(=O)Nc3ccc(OC)c(Cl)c3)n(Cc3ccc(OC)cc3)c(=O)c2n1,.,-8.9%,4.8%,.,.,.
O=[N+]([O-])c1ccccc1OCCCn1cnc2ccccc21,-0.1%,5.36µM*,11.2µM*,2µM*,2.82µM*,?
COc1cc(-c2nnc(SCC(=O)c3ccc(C)cc3)o2)cc(OC)c1OC,0.4%,5.8%,-9.1%,-2.6%,1.7%,-18.4%
Fc1ccc(COc2cccc3cccnc23)cc1,-2.6%,16.9µM*,28.9%,?,?,?
Cc1cc(NC(=O)Nc2nnc(N3CCCCCC3)s2)ccc1Br,.,-1.1%,.,.,.,.
S=C(Nc1ccccc1)Nc1ccc(Br)cn1,0.8%,-1.0%,-24.3%,4.1%,-7.9%,3.0%
Nc1ccc(C(=O)Nc2ccccc2C(=O)O)cc1,-11.3%,6.01µM*,-12.8%,19.9%,23.8%,?
COc1ccc(-c2csc(NC(=O)C3CC(=O)N(c4ccc5c(c4)OCCO5)C3)n2)cc1 (stereo not given),.,-14.4%,.,-2.5%,-4.2%,-3.7%
O=C(NCCc1ccccc1)c1ccc(Cn2c(SCc3ccc(F)cc3)nc3cccnc32)cc1,.,4.78µM*,.,.,.,.
O=C(CSCc1ccc(Cl)cc1)Nc1ccc2c(c1)OCCO2,-8.4%,23.9µM*,-14.6%,9.7%,19.4%,13.0%
O=C(/C=C/c1ccco1)NC(=S)Nc1ccccc1,.,26.9µM*,.,?,28.5%,10.3%
COc1cccc(C2CC(=O)Nc3c2c(=O)n(C)c2nc4ccccc4n32)c1 (stereo not given),.,?,-11.7%,.,.,.
Cc1nn(-c2ccc(N3CCCC3)nn2)c(C)c1CCC(=O)Nc1ccccc1,.,-5.6%,.,.,.,.
CCC(=O)Nc1cccc(C(=O)c2ccccc2)c1,2.1%,-7.6%,3.1%,1.7%,-0.2%,10.2%
COc1ccc(NC(=S)NNC(=O)c2cccs2)cc1,-2.4%,-6.3%,24.8%,3.98µM*,-0.4%,?
